# Measured values: the supplement of paper PMC5662767
# Where a name gives a salt, the structure may show the parent alone.
# Test system: Drosophila S2 cl14 SmoIP sensor cells
# Assay: normalized SmoIP GFP fluorescence (untreated unstimulated = 0%, untreated Hh-stimulated = 100%); higher = more Smo activation sensor fluorescence
# Settings: compound concentration: 2 uM, 24 h
# [1] = stimulation: Hh conditioned medium (+Hh)
# [2] = stimulation: mock conditioned medium (-Hh)
# 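Further: flow cytometry read-out as median GFP intensity of gated cells, compounds added 30 min before Hh-conditioned or mock medium, mock-treated cells serving as unstimulated baseline.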
SMILES,normalized SmoIP GFP fluorescence [1],normalized SmoIP GFP fluorescence [2]
C[C@@H]1COC(Nc2ccc3ncnc(Nc4ccc(OCc5nccs5)c(Cl)c4)c3c2)=N1,108%,-17.2%
Nc1c(Br)cc(Br)cc1CN[C@H]1CC[C@H](O)CC1 [ambroxol-hcl],106%,-2.82%
CC(=O)NS(=O)(=O)c1ccc(N)cc1 [sulfacetamide-sodium],103%,-5.72%
COC(=O)c1ccc2c(c1)NC(=O)/C2=C(\Nc1ccc(N(C)C(=O)CN2CCN(C)CC2)cc1)c1ccccc1,108%,7.92%
Cn1cc(-c2ccc3c(c2)CCN3C(=O)Cc2cccc(C(F)(F)F)c2)c2c(N)ncnc21,131%,39.3%
CC(/C=C/C(=O)NO)=C\[C@@H](C)C(=O)c1ccc(N(C)C)cc1 [Trichostatin-A],276%,77.5%
OCCn1cc(-c2ccc3c(c2)CC/C3=N\O)c(-c2ccncc2)n1,97.5%,0.274%
NC(=O)c1cccc(-c2cccc(OC(=O)NC3CCCCC3)c2)c1,134%,-7.15%
COc1cc2c(cc1OC)CN(CCc1ccc(NC(=O)c3cc(OC)c(OC)cc3NC(=O)c3cnc4ccccc4c3)cc1)CC2 [tariquidar],120%,2.77%
COc1ccc(C[C@H](NC(=O)[C@H](C)NC(=O)CN2CCOCC2)C(=O)N[C@@H](Cc2ccccc2)C(=O)[C@@]2(C)CO2)cc1,86.4%,15.1%
CCO[C@@H]1OC(=O)C[C@@H]1NC(=O)[C@@H]1CCCN1C(=O)[C@@H](NC(=O)c1ccc(N)c(Cl)c1)C(C)(C)C,135%,-7.78%
OC(CN1CCN(c2cccc(Cl)c2)CC1)C(c1ccccc1)c1ccccc1 (centres undefined),109%,-4.89%
